Rows were chosen to be rich in hits. Some 1.1% of all compounds tested hit in one or more screens of this group.
p53 reactivator: mutant p53 re-activation in reporter cells. H1299 p53-A138V BP100-luciferase reporter, luminescence, 24 h. Potency, µM (titrated, usually from 92.2 µM), inactives show top-dose activity change, positive = activation, most hits filed as activators. 320,000 compounds, 0.063% hits. AID 504706; also: potency is read from the fitted curve at half-maximal effect; % of control where 0% means no effect; nearly all actives have a fitted effect of over 45% in size
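H1299 (p53-null), stable ts p53-A138V + BP100-Luc; 1000 cells/well, Opti-MEM/10% FBS; cpd 4 pt, 1:5; 24 h, 37 deg C, 5% CO2; detection reagent 10 min RT; luminescence.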
RXFP1 ag: activates the human relaxin receptor RXFP1. 370,000 compounds, 0.3% hits. Potency, µM (doses to about 57.5 µM), for inactives: at the highest dose activation, most hits filed as activators. HEK293T-RXFP1 cAMP TR-FRET, 30 min; response scale: percent of porcine relaxin response, buffer zero. AID 2676; also: potency is read from the fitted curve at half-maximal effect; % is scaled to controls: 0 for no effect and ±100 for the full control effect; nearly all actives have a fitted effect of over 60% in size
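cAMP rise read by TR-FRET after 30 min, 37C compound exposure (up to 58 uM) in RXFP1-transfected HEK293 cells with Ro 20174 present. EC50 from Hill-equation fits, with 29 nM porcine relaxin as 100% and buffer as basal.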
gsp ag: agonists of gsp mutant (McCune-Albright syndrome) | gsp mutant cells, cAMP HTRF, 30 min | Potency, µM (doses to about 76.9 µM), inactives show at the top dose activation (cAMP increase), hits mostly activators | AID 624287 | 340,000 compounds, 0.13% hits; active = well fitted activation curve with a large enough effect; inconclusive = small, poorly fitted or top-dose-only effect, or another doubt; inactive = no such curve, though single readings can be large or run the other way; cell line not stated here;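 also: phosphodiesterase inhibitor Ro 20-1724 added with compounds to block cAMP breakdown; potency is read from the fitted curve at half-maximal effect; nearly all actives have a fitted effect of over 60% in size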
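Cells stably selected in G418 were plated at 2000/well, grown 16-24 hr, then given compounds in DMSO with the PDE inhibitor […] (300 uM solution added) for 30 min at 37C; cAMP was read by HTRF.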
Tb PFK block: blocks T. brucei phosphofructokinase | O15648 | T. brucei PFK, ADP-Glo luminescence | Potency, µM (top dose mostly 57.5 µM), for inactives: at the top dose activity, negative = inhibition, actives largely listed as inhibitors | 330,000 compounds, 0.17% hits | AID 485367;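 also: potency is read from the fitted curve at half-maximal effect; 0% = uninhibited 1x PFK enzyme wells and -100% = no-enzyme wells; nearly all actives have a fitted effect of over 60% in size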
Target sequence (O15648 whole entry, looked up): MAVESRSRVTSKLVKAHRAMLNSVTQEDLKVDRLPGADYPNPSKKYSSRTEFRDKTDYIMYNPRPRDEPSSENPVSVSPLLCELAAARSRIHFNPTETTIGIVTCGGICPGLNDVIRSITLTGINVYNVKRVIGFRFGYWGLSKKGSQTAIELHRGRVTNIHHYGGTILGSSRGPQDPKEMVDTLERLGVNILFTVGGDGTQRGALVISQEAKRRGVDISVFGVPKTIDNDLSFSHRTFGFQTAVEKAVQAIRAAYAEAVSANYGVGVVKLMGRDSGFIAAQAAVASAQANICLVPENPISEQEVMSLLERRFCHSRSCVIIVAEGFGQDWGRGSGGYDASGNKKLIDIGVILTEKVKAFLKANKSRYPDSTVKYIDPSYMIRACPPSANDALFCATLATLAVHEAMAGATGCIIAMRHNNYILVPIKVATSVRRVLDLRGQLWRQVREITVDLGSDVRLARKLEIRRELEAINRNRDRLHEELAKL
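1.25 nM PFK with 0.5 mM F6P and 0.1 mM ATP in 0.1 M TEA pH 8.0, 5 mM MgCl2, incubated 45 min at room temperature; ADP measured by ADP-Glo luminescence; compounds titrated up to 57 uM.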
gsp antagonist: antagonizes gsp, the McCune-Albright syndrome mutation. gsp-mutant cells, cAMP HTRF, 30 min. 340,000 compounds, 0.4% hits. Potency, µM (series often up to 76.9 µM), without a hit: top-dose activity change, negative = inhibition, usual class: inhibitors. AID 624288; calls by dose curve; cell line not stated here;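 also: intracellular cAMP measured with PDE inhibitor Ro 20-1724 present during compound exposure; potency is read from the fitted curve at half-maximal effect; % is scaled to controls: 0 for no effect and ±100 for the full control effect; nearly all actives have a fitted effect of over 65% in size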
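HTRF cAMP measurement after 30 min RT detection following 30 min, 37C compound treatment alongside […] (added as 300 uM solution) in G418-selected cells seeded at 2000/well and grown 16–24 h.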
RXFP1 antagonist: RXFP1 (human) relaxin receptor antagonism. HEK293-RXFP1, relaxin-stimulated cAMP HTRF, 30 min; hits give low values. AID 1259400. 350,000 compounds, 0.59% hits. Q9HBX9. activity change, negative = inhibition, % at 57.5 µM;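 active = activity change of -60% or lower, but not beyond a set lower limit; inconclusive = change between -60% and -40%, or beyond the set limit; inactive = change above -40%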; also: % is scaled to controls: 0 for no effect and ±100 for the full control effect
Active calls of the source: *; ? = inconclusive; · = not tested or not shown; [ ] = another dose, or the depositor's remark. Unless noted, calls follow the shape of the dose curve; as a rule, active = well fitted curve in the direction sought with a large enough effect; inconclusive = small, poorly fitted or top-dose-only effect, or another doubt; inactive = no such curve, though single readings can be large; an effect the other way counts as inactive or inconclusive.

SMILES	p53 reactivator	RXFP1 ag	gsp ag	Tb PFK block	gsp antagonist	RXFP1 antagonist
O=C(O)CSc1ccnc2cc(Cl)ccc12	-3%	13µM*	20%[15.4 µM]	7%	21%	20
Nc1c(N(Cc2ccco2)C(=O)COc2ccccc2)c(=O)[nH]c(=O)n1Cc1ccccc1	-6%	0%	-36%	4%	0%	3
CSc1nc(-c2cccs2)c(C#N)c(=O)[nH]1	2%	14µM*	112%[15.4 µM]	3%	18%	23
O=C(c1ccc(F)cc1)N1c2nc(-c3ccco3)nn2C2(CCCCC2)[C@@H]2CCCC[C@@H]21	·	3%	·	·	·	-71*
O=C(CN1CCN(c2ccc(F)cc2)CC1)Nc1ccc(-n2cnnn2)cc1	4%	2%	-11%	-1%	-1%	25
CCOC(=O)c1cccc(NC(=O)CCn2c(=O)oc3ccccc32)c1	-5%	2%	17%	0%	-11%	-20
Cc1ccc(N(C)C(=O)c2ccc3c(Cl)c4c(nc3c2)CCC4)cc1C	2%	1%	2%	4%	?	-89*
CC1(C)NC(=O)N(CC(=O)Nc2ccc(-n3cnnn3)cc2)C1=O	8%	·	-31%	-1%	11%	-71*
O=C(NCC(c1ccco1)N1CCc2ccccc21)C(=O)Nc1ccccc1F (stereo unspecified)	2%	3%	-55%	5%	1%	-25
Cc1nc2sc3c(c2c(=O)n1NC(=O)CCBr)CCCC3	-7%	15%	18%	-5%	4%	7
O=C(Nc1ccccc1)c1cnc(N2CCCCC2)c2ccccc12	·	6%	·	·	·	-68*
NNC(=O)c1ccc(COc2ccc3ccccc3c2)cc1	3%	0%	-4%	3%	13%	-28
COc1ccc(/C=C2\SC(=S)N(NS(=O)(=O)c3ccc(C)cc3)C2=O)c(OC)c1	-12%	3%	10%[15.4 µM]	5%	50µM*	-33
CCCOc1ccc(C(=O)Nc2ccc3oc(-c4ccc(N(C)C)cc4)nc3c2)cc1	·	3.2µM*	·	·	·	5
CCCc1cnc2c(c1SCc1ccc(C(F)(F)F)cc1)c(=O)n(C)c(=O)n2C	·	2%	·	·	·	-5
Cc1nnc(-c2ccc(Oc3ccc(Br)cc3)c([N+](=O)[O-])c2)o1	-2%	0%	-19%	-1%	50µM*	-7
CCCc1nnc(SCc2ccc(OCC)cc2)n1N	3%	-3%	-22%	-5%	9%	5
CC(C)Oc1ccc(Br)cc1/C=N\NC(N)=S	0%	0%	?	-1%	4%	-65*
CC(=O)c1ccc(NC(=O)C(C)OC(=O)c2ccc(Br)o2)cc1 (stereo unspecified)	-3%	0%	15%	4%	-1%	-1
CCc1cc2c(=O)c(-c3ccc4c(c3)OCCO4)coc2cc1OS(C)(=O)=O	?	-2%	-16%[15.4 µM]	7%	?	-84*
COc1ccc(-c2nnc(SCC(=O)NC3CCCC3)nc2-c2ccc(OC)c(OC)c2)cc1OC	·	0%	·	·	·	-70*
CNC(=S)N(Cc1ccco1)Cc1cc2cc(OC)ccc2[nH]c1=O	0%	-2%	9%[15.4 µM]	0%	·	3
N#C/C(=C/c1ccc(Sc2nc3ccccc3[nH]2)o1)c1cccc(F)c1	-6%	-1%	17%	-2%	35µM*	-2
CN(CCC#N)C(=O)CSc1ncnc2sc(-c3ccccc3)cc12	14%	3%	-7%	1%	-32%	-6
COc1ccc(CCC(=O)NCc2ccccc2OC)cc1	-3%	3%	?	-5%	3.2µM*	12
SMILES	p53 reactivator	RXFP1 ag	gsp ag	Tb PFK block	gsp antagonist	RXFP1 antagonist
CC(=O)N1N=C(c2cccs2)CC1c1cc2cc(C)ccc2nc1Cl (stereo unspecified)	1%	7%	-37%	11%	50µM*	2
Cc1cccc(N2CC(C(=O)Nc3nnc(SCCN4CCOCC4)s3)CC2=O)c1 (stereo unspecified)	-5%	-2%	4%[15.4 µM]	-6%	-11%	-15
CC(=O)N/C(=N/c1nc(C)cc(C)n1)Nc1ccc(C)cc1Cl	-2%	1%	-3%[15.4 µM]	13%	-6%	-16
O=C(Nc1ccc(Br)cc1F)c1ccc2c(c1)N(Cc1ccccc1)C(=O)CS2=O (stereo unspecified)	3%	-1%	-14%	1%	?	-72*
CN(CC(=O)NCc1ccc(F)cc1)S(=O)(=O)c1ccc2c(c1)n(C)c(=O)c(=O)n2C	1%	6%	53%	-2%	-17%	-6
CCOC(=O)c1sc2nc(C)nc(SCC(=O)N(C)C3CCS(=O)(=O)C3)c2c1C (stereo unspecified)	0%	12%	16µM*	-1%	8%	0
CCOc1ccc(/C(O)=C2/C(=O)C(=O)N(CCCN3CCOCC3)C2c2ccc(C)cc2)cc1C (stereo unspecified)	4%	27%	39%	3%	11µM*	-1
COc1ccc(/C=N\NC(=O)c2ccccc2OC)cc1COc1c(F)c(F)c(F)c(F)c1F	13%	-2%	-6%[15.4 µM]	-7%	40µM*	-19
CC1(c2ccccc2)O[C@@H]2C[C@H]3[C@@H]4CCC5=CC(=O)C=C[C@]5(C)[C@@]4(F)[C@@H](O)C[C@]3(C)[C@]2(C(=O)CO)O1 (stereo partly specified)	-1%	2%	-12%[15.4 µM]	1%	-27%	2
O=C(Nc1ccc(N2CCOCC2)c(Cl)c1)c1ccc(Cl)cc1	10%	2%	4%[15.4 µM]	-9%	-28%	-83*
Cc1cccc(C2C=C(c3ccc(F)cc3)Nc3nc4ccccc4n32)c1 (stereo unspecified)	·	4%	·	·	·	-19
O=C(Nc1ccon1)c1nc[nH]c1C(=O)N1CCN(c2ccccc2)CC1	-5%	·	-32%	0%	9%	·
CCc1ccc2oc(-c3ccc(OC)cc3)cc(=Nc3c(C)n(C)n(-c4ccccc4)c3=O)c2c1	34%	2%	-1%	-1%	28µM*	-23
CCC(Oc1ccc(F)cc1)C(=O)Nc1nc2c(s1)CCCC2 (stereo unspecified)	·	1%	·	·	·	-117*
CCc1cc(/C(Cc2ccccn2)=N\O)c(O)cc1O	12%	-2%	13%	-9%	35µM*	0
Cc1ccc(/C=C/C(=O)c2ccc(O)cc2)cc1	11µM*	-1%	?	-2%	-5%	-36
Cc1ccccc1CS(=O)(=O)CCC(=O)NCCCN1CCN(c2ccccc2F)CC1	-5%	0%	3%	-1%	6%	-1
O=C(NC(=S)Nc1ccc2c(c1)OCCO2)c1ccccc1	12%	-1%	-31%	3%	32µM*	0
CCOC(=O)c1c(-c2ccccc2)oc2ccc(OCC)cc12	-2%	2%	9%	-1%	-9%	-13
CC(C)(C)NC(=O)c1cccc(NC(=O)CSc2ccc(Cl)cc2)c1	7%	0%	26%	2%	-13%	12
COc1ccccc1Oc1ccc(Oc2ccccc2OC)cc1	8%	1%	?	-3%	-8%	-10
CC(C)CC(=O)NC(=S)Nc1cccc2nsnc12	6%	5%	-12%[15.4 µM]	3%	?	-70*
